The source made the active and inactive calls. Unless noted, no rule for the calls is given here.

The nature of assay [1]: anti-His antibody binders, primary screen, artefact control for SMM control protein annotation, biochemical, small-molecule microarray, 635 nm fluorescence (AID 1128).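 Also: score merges feature fluorescence with signal-to-noise for each printed compound spot.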 The conditions noted are these: anti-His Alexa647 antibody binding, higher = more signal.
Assay [2] relates to Human papillomavirus type 1a E7 protein (residues 1-88). Nature of the assay: HPV1a E7 small-molecule binders, primary screen, biochemical, small-molecule microarray, residues 1-88, 635 nm (AID 1129). Conditions: small-molecule microarray binding, fluorescence 635 nm; higher = more signal.
The target of assay [3] is Focal adhesion kinase 1 (Homo sapiens) (UniProt Q05397). Put plainly: small-molecule microarray binders of FAK, primary screen, biochemical, 635/667 nm fluorescence, BSA, DTT (AID 1130).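 Also: composite of spot emission at 667 nm and signal to noise over triplicate slides.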 The conditions noted are these: PTK2 binding, 635 nm fluorescence, higher = more signal.
Focal adhesion kinase 1 (Homo sapiens), sequence (Q05397 whole entry, looked up): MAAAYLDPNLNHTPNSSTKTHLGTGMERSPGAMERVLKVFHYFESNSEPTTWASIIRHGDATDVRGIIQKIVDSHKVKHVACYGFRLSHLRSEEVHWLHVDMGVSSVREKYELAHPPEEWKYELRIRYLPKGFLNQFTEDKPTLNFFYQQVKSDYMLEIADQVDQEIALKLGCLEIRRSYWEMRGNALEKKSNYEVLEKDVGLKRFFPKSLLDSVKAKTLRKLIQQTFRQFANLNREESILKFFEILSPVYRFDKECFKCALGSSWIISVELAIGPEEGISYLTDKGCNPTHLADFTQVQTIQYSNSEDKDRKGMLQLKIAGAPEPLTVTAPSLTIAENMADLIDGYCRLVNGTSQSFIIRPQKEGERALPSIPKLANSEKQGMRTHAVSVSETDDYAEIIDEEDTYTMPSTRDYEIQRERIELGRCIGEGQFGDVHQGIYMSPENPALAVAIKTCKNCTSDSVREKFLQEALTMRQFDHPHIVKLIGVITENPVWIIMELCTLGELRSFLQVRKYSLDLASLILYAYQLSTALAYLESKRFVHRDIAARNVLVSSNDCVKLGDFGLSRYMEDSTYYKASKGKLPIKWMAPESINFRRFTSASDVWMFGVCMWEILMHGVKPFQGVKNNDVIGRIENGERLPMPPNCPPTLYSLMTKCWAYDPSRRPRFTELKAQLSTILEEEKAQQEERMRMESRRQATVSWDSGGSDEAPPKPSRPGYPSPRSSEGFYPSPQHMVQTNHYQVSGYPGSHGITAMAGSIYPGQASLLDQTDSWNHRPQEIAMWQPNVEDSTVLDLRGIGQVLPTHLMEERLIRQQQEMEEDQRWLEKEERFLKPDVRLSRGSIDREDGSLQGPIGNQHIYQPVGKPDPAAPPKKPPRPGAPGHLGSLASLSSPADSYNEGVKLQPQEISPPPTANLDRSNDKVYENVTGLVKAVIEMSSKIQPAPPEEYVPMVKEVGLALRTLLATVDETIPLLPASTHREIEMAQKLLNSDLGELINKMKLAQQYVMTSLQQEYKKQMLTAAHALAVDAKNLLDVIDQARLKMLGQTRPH
The test system of assay [4] is Fibrinogen (Alexa647-labelled). Put plainly: fibrinogen binders on compound microarrays, profiling panel, artefact control for SMM control-protein annotation, biochemical, small-molecule microarray, 635/667 nm fluorescence (AID 1131).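 Also: z-score merges 667 nm fluorescence with per-spot signal-to-noise over triplicate slides.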 The conditions noted are these: fibrinogen-A647 binding fluorescence, higher = more signal.
Assay [5] has as its target Follistatin (Homo sapiens) (UniProt P19883). Put plainly: follistatin binders on small-molecule microarrays, primary screen, biochemical, small-molecule microarray, 635/667 nm fluorescence (AID 1132). The conditions noted are these: FST binding, 635 nm fluorescence, higher = more signal.
The target in assay [6] is Fibroblast growth factor 2 (Homo sapiens) (UniProt P09038). Put plainly: FGF2 binders on small-molecule microarrays, primary screen, biochemical, small-molecule microarray, 635/667 nm fluorescence (AID 1133). Conditions: small-molecule microarray binding, FGF2, fluorescence 635/667; higher = more signal.
Fibroblast growth factor 2 (Homo sapiens), sequence (P09038 whole entry, looked up): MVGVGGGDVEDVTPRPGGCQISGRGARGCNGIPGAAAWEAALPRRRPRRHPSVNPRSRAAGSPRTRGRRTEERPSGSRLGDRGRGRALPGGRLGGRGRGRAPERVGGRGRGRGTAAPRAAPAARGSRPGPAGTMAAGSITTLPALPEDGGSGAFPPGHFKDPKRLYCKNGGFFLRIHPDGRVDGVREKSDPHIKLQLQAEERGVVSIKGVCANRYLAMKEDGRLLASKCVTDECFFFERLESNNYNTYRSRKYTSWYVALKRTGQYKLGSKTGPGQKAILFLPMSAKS
Assay [7] is described as follows: mitochondrial membrane potential change in A549 cells, profiling panel, cell-based, JC-1 fluorescence, basal, 24 h, 100 nL (AID 1138).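 Also: A549 lung adenocarcinoma cells under basal conditions with no added stimulus; test concentration not given here.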 Conditions: higher = more signal.
The test system of a further assay is Lefty1. Put plainly: Lefty1 binders on small-molecule microarrays, primary screen, biochemical, small-molecule microarray, 635/667 nm fluorescence (AID 1139). The conditions noted are these: small-molecule microarray binding, fluorescence 635/667; higher = more signal.
For assay [8], the system named is wheat germ agglutinin (Triticum aestivum), Alexa647-labelled. Nature of the assay: wheat germ agglutinin binders on compound microarrays, profiling panel, artefact control for SMM control-protein annotation, biochemical, small-molecule microarray, 635/667 nm fluorescence (AID 1140).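 Also: score merges 667 nm feature emission with signal to noise over triplicate slides.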 The conditions noted are these: WGA-A647 binding, 635 nm fluorescence, higher = more signal.

Assay [9] concerns the target Luciferin 4-monooxygenase (Photinus pyralis) (UniProt P08659). Put plainly: firefly luciferase enzyme inhibitors, primary screen, biochemical, luminescence, purified enzyme, 2006 set (AID 1141).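 Also: cell-free assay with purified firefly luciferase at 100 ng per well in PBS; test concentration not given here.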 Conditions: SteadyGlo luminescence, 30 min, higher = more signal, called active from +8 up or from −8 down.
Assay [10] relates to Wnt5a (protein binding on small-molecule microarray). Nature of the assay: Wnt5a binders on small-molecule microarray, primary screen, biophysical, 635/667 nm fluorescence (AID 1142).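 Also: fluorescence read at 667 nm with signal to noise per printed feature.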 Conditions: 635 nm fluorescence, higher = more signal.
Assay [11] can be described thus: cell viability in Huh7 cells, primary screen, cytotoxicity control for HCV replication inhibitor project, CellTiter-Glo luminescence, basal, 48 h (AID 1143).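 Also: Huh7 hepatoma cells carrying a hepatitis C replication reporter with no stimulus; test concentration not given here.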 The conditions noted are these: Huh7 HCV replicon, higher = more signal, called active from +8 up or from −8 down. (In general: ATP-based viability assays read luminescence as a measure of living cells.)
Assay [12] in a line: P. aeruginosa biofilm formation inhibitors, primary screen, PAO1 strain, BacTiter-Glo luminescence, LB-PBS (AID 1144). Conditions: 12 h, higher = more signal.
Assay [13] is described as follows: CREB reporter modulators without forskolin, primary screen, cell-based, PC12, CRE-LacZ reporter, unstimulated (AID 1145). The conditions noted are these: no forskolin, luminescence, 4.5 h, higher = more signal, called active from +8 up or from −8 down.
Assay [14] is described as follows: CREB reporter modulators under forskolin, primary screen, cell-based, PC12, CRE-LacZ reporter, forskolin-stimulated (AID 1146).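 Also: PC12 cells with 6xCRE LacZ reporter stimulated by forskolin 10 µM; beta-galactosidase reporter signal reflecting CREB driven transcription.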 Conditions: luminescence, 4.5 h, higher = more signal, called active from +8 up or from −8 down.
The target of assay [15] is Streptavidin (Streptomyces avidinii) (UniProt P22629). Nature of the assay: streptavidin binders on small-molecule microarray, primary screen, artefact control for SMM compound annotation, biophysical, 635/667 nm fluorescence (AID 1147).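 Also: signal reflects streptavidin binding to arrayed compounds as a control protein.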 Conditions: streptavidin binding, higher = more signal.
Streptavidin (Streptomyces avidinii), sequence (P22629 whole entry, looked up): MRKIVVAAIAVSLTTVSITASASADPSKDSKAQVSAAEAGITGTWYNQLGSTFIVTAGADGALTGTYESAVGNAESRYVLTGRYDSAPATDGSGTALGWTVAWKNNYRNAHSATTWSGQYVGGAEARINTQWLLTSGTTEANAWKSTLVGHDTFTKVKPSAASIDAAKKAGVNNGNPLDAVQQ
A short description of assay [16]: small-molecule binders of probe aInhba, primary screen, biochemical, small-molecule microarray, 635/667 nm fluorescence (AID 1148).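 Also: score merges 667nm spot fluorescence with signal-to-noise for antibody binding to printed compounds.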 The conditions noted are these: higher = more signal.
Assay [17] addresses Torsin-1A (Homo sapiens) (UniProt O14656). Nature of the assay: torsin A binders from cell lysate, primary screen, small-molecule microarray, wild-type, 635/667 nm (AID 1149). Conditions: COS7 hTOR1A-WT lysate, 635 nm fluorescence, higher = more signal.
Assay [18] has the same target. Put plainly: small-molecule binders of mutant TOR1A in lysate, primary screen, cell lysate, small-molecule microarray, COS7 lysate, 635/667 nm fluorescence (AID 1150).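 Also: score pools 667 nm emission and signal to noise measuring lysate protein binding.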 Conditions: COS7 hTOR1A mutant lysate, 635 nm fluorescence, higher = more signal.
Assay [19] deals with Sonic hedgehog protein (Shh). Put plainly: small-molecule binders of Shh protein, primary screen, biochemical, small-molecule microarray, 635/667 nm fluorescence (AID 1151).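 Also: Shh protein binding to compounds spotted on small-molecule microarray slides; score combines spot fluorescence intensity with signal-to-noise across triplicate slides.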 Conditions: small-molecule microarray binding, 635 nm fluorescence; higher = more signal.

Torsin-1A (Homo sapiens), sequence (O14656 whole entry, looked up): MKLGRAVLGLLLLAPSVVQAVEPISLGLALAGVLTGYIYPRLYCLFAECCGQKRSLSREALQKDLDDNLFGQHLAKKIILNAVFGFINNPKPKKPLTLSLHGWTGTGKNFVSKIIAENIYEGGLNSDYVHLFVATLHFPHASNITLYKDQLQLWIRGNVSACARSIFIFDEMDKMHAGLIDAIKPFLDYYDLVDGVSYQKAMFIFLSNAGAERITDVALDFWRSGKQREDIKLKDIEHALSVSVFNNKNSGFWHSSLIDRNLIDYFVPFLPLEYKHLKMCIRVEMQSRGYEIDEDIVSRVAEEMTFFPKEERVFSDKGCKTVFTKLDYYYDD
Follistatin (Homo sapiens), sequence (P19883 whole entry, looked up): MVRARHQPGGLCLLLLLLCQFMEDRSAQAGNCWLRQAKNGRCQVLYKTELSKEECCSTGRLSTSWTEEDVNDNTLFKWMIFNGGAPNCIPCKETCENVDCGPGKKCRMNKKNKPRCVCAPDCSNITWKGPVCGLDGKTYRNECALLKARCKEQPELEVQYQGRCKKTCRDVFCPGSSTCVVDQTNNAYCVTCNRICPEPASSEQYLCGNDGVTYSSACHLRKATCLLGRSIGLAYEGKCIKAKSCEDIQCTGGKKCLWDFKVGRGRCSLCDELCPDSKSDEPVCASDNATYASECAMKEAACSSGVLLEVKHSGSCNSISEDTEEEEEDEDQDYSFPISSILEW
Luciferin 4-monooxygenase (Photinus pyralis), sequence (P08659 whole entry, looked up): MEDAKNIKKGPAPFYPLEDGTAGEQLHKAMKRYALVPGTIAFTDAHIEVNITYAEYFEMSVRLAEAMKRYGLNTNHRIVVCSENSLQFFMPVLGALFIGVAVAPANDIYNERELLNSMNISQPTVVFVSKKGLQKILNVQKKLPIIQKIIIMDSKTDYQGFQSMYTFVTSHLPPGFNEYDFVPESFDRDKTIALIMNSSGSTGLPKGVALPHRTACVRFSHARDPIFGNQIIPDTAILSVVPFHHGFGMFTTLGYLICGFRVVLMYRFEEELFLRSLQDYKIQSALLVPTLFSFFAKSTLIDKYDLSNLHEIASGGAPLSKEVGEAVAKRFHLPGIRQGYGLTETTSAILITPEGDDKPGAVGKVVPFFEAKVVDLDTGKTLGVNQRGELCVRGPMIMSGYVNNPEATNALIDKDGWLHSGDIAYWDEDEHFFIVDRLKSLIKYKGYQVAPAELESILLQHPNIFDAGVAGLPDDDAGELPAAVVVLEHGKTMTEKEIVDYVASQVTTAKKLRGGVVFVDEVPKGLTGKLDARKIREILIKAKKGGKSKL

As to `CC[C@@H]1C=C(C(=O)O)[C@H](c2ccc(C(C)C)cc2)N1S(=O)(=O)c1ccc(C)cc1`, the composite z-score in assay [1] came to 2.08; in assay [2], 1.21; in assay [3], 1.17; in assay [4] it was 1.03; in [5], 0.919; in [6] it was 0.52. Further, the composite z-score in the assay with Lefty1 is 0.0565; in [8] it was 1.35; in assay [10] it was 0.764; in assay [15], 0.939; in assay [16], 0.432; with Torsin-1A (Homo sapiens) [17] it was 0.145. Besides, the results for the composite z-score (with Torsin-1A (Homo sapiens) [18]; in [19]) were 1.22 and 0.34, respectively. Also, the z-score in [7] is -1.25; in [9], 0.734 (inactive); in assay [11], -0.822 (inactive); in assay [12] it was 0.448 (inactive); in [13], -0.0137 (inactive); in assay [14] it was -0.0578 (inactive).
For the compound `CC(C)C(CO)N1C(=O)[C@@H]2[C@H]3C(=O)OCC=C[C@H]3OC23C=CCN(c2ccc4ccccc4c2)C(=O)[C@@H]13` (stereo not given in full), the composite z-score was -0.151 in assay [1]; -1.29 in [2]; -0.493 in [3]; -0.581 in assay [4]; -0.851 in [5]; -1.18 in assay [6]. Besides, the composite z-score is -0.842 with Lefty1; -0.328 in assay [8]; -0.0522 in assay [10]; -0.818 in [15]; -0.179 in [16]; -0.905 with Torsin-1A (Homo sapiens) [17]. Also, the values for the composite z-score (with Torsin-1A (Homo sapiens) [18]; in assay [19]) were -2.07 and -0.506, respectively. Also, the z-score was 0.742 in [7]; -0.194 (inactive) in assay [9]; -0.372 (inactive) in [11]; 2.05 (inactive) in assay [12]; 0.732 (inactive) in assay [13]; 0.755 (inactive) in assay [14].
Regarding `C[N+](C)(C)CCCC[C@@H]1NC(=O)[C@@H]2C[C@H](C(=O)NCCCCCCNC(=O)CS)[C@H](c3cccc(OCCO)c3)N2C1=O`, the composite z-score is 1.89 in assay [1]; -0.208 in assay [2]; -0.379 in assay [3]; 0.552 in assay [4]; 1.27 in assay [5]; 1.2 in assay [6]. For the same compound, the composite z-score is 1.29 in the assay on Lefty1; 0.585 in assay [8]; -0.326 in assay [10]; -1.12 in [15]; -0.231 in assay [16]; 0.23 with Torsin-1A (Homo sapiens) [17]. Also, the values for the composite z-score (in the assay with Torsin-1A (Homo sapiens) [18]; in assay [19]) were 1.87 and 1.54, respectively. Besides, the z-score in [7] was 0.332; in [9], -1.45 (inactive); in assay [11], 0.214 (inactive); in assay [12], -0.555 (inactive); in assay [13], -0.671 (inactive); in assay [14], -0.29 (inactive).
`COC(=O)[C@@]1(Cc2ccc(F)cc2)[C@H]2c3cc(C(=O)N4CCCC4)n(Cc4ccc(Cl)c(C(F)(F)F)c4)c3C[C@H]2CN1C(=O)c1ccccc1`: the composite z-score was 2.45 in assay [1]; 1.23 in assay [2]; 0.777 in [3]; 1.01 in [4]; 1.08 in assay [5]; -0.716 in [6]. Moreover, the composite z-score is -0.862 with Lefty1; 1.22 in [8]; 1.99 in assay [10]; 2.28 in [15]; 1.35 in [16]; 0.0817 with Torsin-1A (Homo sapiens) [17]. The composite z-score is 0.51 with Torsin-1A (Homo sapiens) [18] and -0.239 in assay [19]. The z-score in assay [7] is 0.815; in [9] it was 1.18 (inactive); in assay [11], -2.95 (inactive); in assay [12], 0.678 (inactive); in [13], 0.204 (inactive); in assay [14] it was 1.49 (inactive).
For the compound `COCCCNC(=O)[C@@]1(C)c2ccccc2C(=O)N(Cc2ccccc2)[C@H]1c1ccc(CO)cc1`, the composite z-score in assay [1] was 0.909; in [2] it was 0.0047; in assay [3], 0.101; in assay [4] it was -0.678; in assay [5] it was 0.0033; in assay [6], -0.992. Further, the composite z-score with Lefty1 was -0.635; in [8], -0.505; in [10], -0.811; in assay [15], -0.944; in assay [16], -0.0963; with Torsin-1A (Homo sapiens) [17] it was -2.72. For the same compound, the values for the composite z-score (with Torsin-1A (Homo sapiens) [18]; in assay [19]) were 2.16 and 0.182, respectively. The z-score in assay [7] is -0.939; in [9] it was -0.0137 (inactive); in assay [11], -4.52 (inactive); in assay [12], -0.453 (inactive); in assay [13] it was -0.295 (inactive); in assay [14] it was -0.463 (inactive).
